Measured values from PubChem BioAssay AID744 (University of Pittsburgh Molecular Library Screening Center, 2007).
The list shows a part of the results.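 Rule for the calls: active = inhibition at or above 50% in each of two repeat confirmation tests; inconclusive = one repeat below 50% inhibition, the other above; inactive = both repeats at or below 50% inhibition.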

Biological target: Serine/threonine-protein kinase PLK1 (Homo sapiens) (UniProt P53350)
Test: blockers of recombinant PLK1 peptide phosphorylation – biochemical, TR-FRET, duplicate runs, confirmation (AID 744);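 note: 0% = DMSO max control and 100% = H-89 kinase-blocked min control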
Conditions: at 10 µM, active compounds read high

Serine/threonine-protein kinase PLK1 (Homo sapiens), sequence (P53350 whole entry, looked up): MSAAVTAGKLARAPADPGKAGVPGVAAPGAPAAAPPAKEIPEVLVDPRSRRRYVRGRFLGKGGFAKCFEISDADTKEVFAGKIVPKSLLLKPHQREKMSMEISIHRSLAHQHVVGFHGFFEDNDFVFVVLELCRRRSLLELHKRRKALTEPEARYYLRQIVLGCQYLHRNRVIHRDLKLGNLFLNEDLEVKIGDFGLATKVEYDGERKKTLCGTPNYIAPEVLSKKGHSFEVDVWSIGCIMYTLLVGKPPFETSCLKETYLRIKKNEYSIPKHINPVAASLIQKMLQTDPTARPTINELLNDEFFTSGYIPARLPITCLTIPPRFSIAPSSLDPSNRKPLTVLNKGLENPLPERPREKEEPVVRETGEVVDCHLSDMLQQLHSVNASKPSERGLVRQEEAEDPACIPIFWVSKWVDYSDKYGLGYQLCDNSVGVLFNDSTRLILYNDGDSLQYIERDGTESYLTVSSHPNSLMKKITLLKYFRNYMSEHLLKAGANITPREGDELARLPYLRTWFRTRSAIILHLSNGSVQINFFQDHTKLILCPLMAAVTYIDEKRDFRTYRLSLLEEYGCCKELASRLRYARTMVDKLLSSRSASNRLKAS

inhibition, inactive:
C[N+]1(CCNC(=O)/C=N/O)CCCCC1 -0.685%, CC1CSc2nnc(CCc3ccccc3)n21 (stereo unspecified) -11.1%, Cc1ccnc(N2C(=O)c3ccccc3C2Nc2ccc3c(c2)OCCO3)c1 (stereo unspecified) -3.64%, O=C(Nc1cccc(F)c1)c1ccc(S(=O)(=O)N2CCCC2)cc1 -12.1%, COc1ccc(-c2nc(CS(=O)CC(=O)NCc3cccnc3)c(C)o2)cc1OC (stereo unspecified) -2.97%, CC1CN(c2cc(=O)n(Cc3ccc(F)cc3)c(=O)[nH]2)CC(C)O1 (stereo unspecified) -5.99%
